Measurements taken from PubChem BioAssay (EPA / NIEHS).
Values joined by “and” are separate entries in the source; they are usually repeats but may differ in a detail not shown here. Equal values may be shown once. Some structures have more than one record in an assay (separate samples or runs), and their calls can disagree. Active and inactive are the calls of the source. The calls were made as follows: active = hit-call score of the fitted dose curve at least 0.9, where 1 is the maximum; inactive = score below 0.9.

Experiment: APR_HepG2_MicrotubuleCSK_24hr: Apredica 24-hour HepG2 Assay for Microtubule CSK Stabilty (AID 2282909)
Conditions: HepG2 microtubule cytoskeleton imaging, actives raise or lower the signal
In short: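 Compounds were applied to HepG2 cells for 24 hours across 0.39–200 uM in duplicate, with final DMSO at 0.5% v/v. Fixed, permeabilized cells were labeled for alpha-tubulin and nuclei, and tubulin fluorescence was quantified by imaging, fitted bidirectionally against DMSO.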

Row | SMILES | outcome | AC50
1 | OCCOc1ccccc1 | inactive | –
2 | CC1(c2ccc(Oc3ccccc3)cc2)OC(=O)N(Nc2ccccc2)C1=O (stereo unspecified) | – | 88.5 µM (active)
3 | CC(C)(C)C(O)C(Oc1ccc(Cl)cc1)n1cncn1 (stereo unspecified) | inactive | –
4 | O=S1OCC2C(CO1)C1(Cl)C(Cl)=C(Cl)C2(Cl)C1(Cl)Cl (stereo unspecified) | inactive | –
5 | CC(C)OC(=O)Nc1cccc(Cl)c1 | inactive | –
6 | COP(=S)(OC)Oc1ccc([N+](=O)[O-])cc1 | inactive | –
7 | O=C(O)C(F)(F)C(F)(F)C(F)(F)C(F)(F)C(F)(F)C(F)(F)C(F)(F)F | inactive | –
8 | Cc1[nH]c(=O)n(C(C)(C)C)c(=O)c1Cl | inactive | –
9 | O=[N+]([O-])c1c(Cl)c(Cl)c(Cl)c(Cl)c1Cl | inactive | –
10 | CCCN(CCOc1c(Cl)cc(Cl)cc1Cl)C(=O)n1ccnc1 | inactive | –
11 | O=S(=O)(O)C(F)(F)C(F)(F)C(F)(F)C(F)(F)C(F)(F)C(F)(F)C(F)(F)C(F)(F)F | inactive | 113 µM (active)
12 | Oc1cc(Cl)ccc1Oc1ccc(Cl)cc1Cl | inactive | 98.5 µM (active) and 33.3 µM (active)
13 | CCC(C)(NC(=O)c1cc(Cl)c(C)c(Cl)c1)C(=O)CCl (stereo unspecified) | inactive | –
14 | CNC(=O)Oc1ccccc1OC(C)C | inactive | –
15 | CNC(=O)CSP(=S)(OC)OC | inactive | –
16 | O=C1c2ccccc2C(=O)N1SC(Cl)(Cl)Cl | inactive | –
17 | ClC1C(Cl)C(Cl)C(Cl)C(Cl)C1Cl (stereo unspecified) | inactive | –
18 | [2H]C1([2H])[n+]2ccccc2-c2cccc[n+]2C1([2H])[2H] | inactive | –
19 | COC(=O)c1ccccc1CS(=O)(=O)NC(=O)Nc1nc(OC)cc(OC)n1 | inactive | –
20 | CC[C@H](C)[C@H]1O[C@]2(C=C[C@@H]1C)C[C@@H]1C[C@@H](C/C=C(\C)[C@@H](O[C@H]3C[C@H](OC)[C@@H](O[C@H]4C[C@H](OC)[C@@H](O)[C@H](C)O4)[C@H](C)O3)[C@@H](C)/C=C/C=C3\CO[C@@H]4[C@H](O)C(C)=C[C@@H](C(=O)O1)[C@]34O)O2 (tested in a mixture with another compound) | – | 120 µM (active)
21 | CNC(=O)Oc1cccc(N=CN(C)C)c1 | inactive | –
22 | Clc1ccccc1-c1nnc(-c2ccccc2Cl)nn1 | inactive | –
23 | Cc1cc(C)nc(NC(=O)NS(=O)(=O)c2ccccc2C(=O)OC2COC2)n1 | inactive | –
24 | O=C(O)COc1ccc(Cl)cc1Cl | inactive | –
25 | COC(=O)c1ccccc1S(=O)(=O)NC(=O)N(C)c1nc(C)nc(OC)n1 | inactive | –
26 | Oc1ccc(Cl)cc1Cc1ccccc1 | inactive | 34.7 µM (active) and 79.9 µM (active) and 97.3 µM (active)

Experiment: APR_HepG2_MitoticArrest_24hr: Apredica 24-hour HepG2 Assay for Mitotic Arrest (AID 2282910)
Conditions: high-content imaging, actives raise or lower the signal
In short: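 High-content imaging of fixed HepG2 cells labeled with Hoechst 33342 and anti-phospho-histone H3, after 24 h treatment. Ten concentrations 0.39 to 200 uM in duplicate, final DMSO 0.5%; changes fitted both directions relative to DMSO.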

Row | SMILES | AC50 | outcome
27 | CC1(c2ccc(Oc3ccccc3)cc2)OC(=O)N(Nc2ccccc2)C1=O (stereo unspecified) | 98.3 µM (active) | –
28 | O=S1OCC2C(CO1)C1(Cl)C(Cl)=C(Cl)C2(Cl)C1(Cl)Cl (stereo unspecified) | – | inactive
29 | CC(C)OC(=O)Nc1cccc(Cl)c1 | – | inactive
30 | COP(=S)(OC)Oc1ccc([N+](=O)[O-])cc1 | – | inactive
31 | Cc1[nH]c(=O)n(C(C)(C)C)c(=O)c1Cl | – | inactive
32 | O=[N+]([O-])c1c(Cl)c(Cl)c(Cl)c(Cl)c1Cl | – | inactive
33 | CCCN(CCOc1c(Cl)cc(Cl)cc1Cl)C(=O)n1ccnc1 | – | inactive
34 | CNC(=O)CSP(=S)(OC)OC | – | inactive
35 | O=C1c2ccccc2C(=O)N1SC(Cl)(Cl)Cl | – | inactive
36 | ClC1C(Cl)C(Cl)C(Cl)C(Cl)C1Cl (stereo unspecified) | – | inactive
37 | [2H]C1([2H])[n+]2ccccc2-c2cccc[n+]2C1([2H])[2H] | – | inactive
38 | COC(=O)c1ccccc1CS(=O)(=O)NC(=O)Nc1nc(OC)cc(OC)n1 | – | inactive
39 | Clc1ccccc1-c1nnc(-c2ccccc2Cl)nn1 | – | inactive
40 | Cc1cc(C)nc(NC(=O)NS(=O)(=O)c2ccccc2C(=O)OC2COC2)n1 | – | inactive
41 | COC(=O)c1ccccc1S(=O)(=O)NC(=O)N(C)c1nc(C)nc(OC)n1 | – | inactive

Experiment: APR_HepG2_MitoMembPot_24hr: Apredica 24-hour HepG2 Assay for Mitochondrial Membrane Potential (AID 2282911)
Conditions: imaging, actives raise or lower the signal
In short: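 HepG2 human liver cells were exposed 24 hr to compounds at 0.39–200 uM (final DMSO 0.5% v/v) in duplicate. MitoTracker Red CMXRos (250 nM, 30 min) was loaded before formaldehyde fixation; fluorescence was imaged by ArrayScan HCS and fitted bidirectionally versus DMSO.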

Row | SMILES | outcome | AC50
42 | OCCOc1ccccc1 | inactive | –
43 | CC1(c2ccc(Oc3ccccc3)cc2)OC(=O)N(Nc2ccccc2)C1=O (stereo unspecified) | – | 6.77 µM (active)
44 | CC(C)(C)C(O)C(Oc1ccc(Cl)cc1)n1cncn1 (stereo unspecified) | inactive | –
45 | O=S1OCC2C(CO1)C1(Cl)C(Cl)=C(Cl)C2(Cl)C1(Cl)Cl (stereo unspecified) | inactive | –
46 | CC(C)OC(=O)Nc1cccc(Cl)c1 | inactive | –
47 | COP(=S)(OC)Oc1ccc([N+](=O)[O-])cc1 | inactive | –
48 | O=C(O)C(F)(F)C(F)(F)C(F)(F)C(F)(F)C(F)(F)C(F)(F)C(F)(F)F | inactive | –
49 | Cc1[nH]c(=O)n(C(C)(C)C)c(=O)c1Cl | inactive | –
50 | O=[N+]([O-])c1c(Cl)c(Cl)c(Cl)c(Cl)c1Cl | inactive | –
51 | CCCN(CCOc1c(Cl)cc(Cl)cc1Cl)C(=O)n1ccnc1 | inactive | –
52 | O=S(=O)(O)C(F)(F)C(F)(F)C(F)(F)C(F)(F)C(F)(F)C(F)(F)C(F)(F)C(F)(F)F | inactive | –
53 | Oc1cc(Cl)ccc1Oc1ccc(Cl)cc1Cl | inactive | 97.9 µM (active) and 4.39 µM (active)
54 | CCC(C)(NC(=O)c1cc(Cl)c(C)c(Cl)c1)C(=O)CCl (stereo unspecified) | – | 30.1 µM (active)
55 | CNC(=O)Oc1ccccc1OC(C)C | inactive | –
56 | CNC(=O)CSP(=S)(OC)OC | inactive | –
57 | O=C1c2ccccc2C(=O)N1SC(Cl)(Cl)Cl | inactive | –
58 | ClC1C(Cl)C(Cl)C(Cl)C(Cl)C1Cl (stereo unspecified) | inactive | –
59 | [2H]C1([2H])[n+]2ccccc2-c2cccc[n+]2C1([2H])[2H] | inactive | –
60 | COC(=O)c1ccccc1CS(=O)(=O)NC(=O)Nc1nc(OC)cc(OC)n1 | inactive | –
61 | CC[C@H](C)[C@H]1O[C@]2(C=C[C@@H]1C)C[C@@H]1C[C@@H](C/C=C(\C)[C@@H](O[C@H]3C[C@H](OC)[C@@H](O[C@H]4C[C@H](OC)[C@@H](O)[C@H](C)O4)[C@H](C)O3)[C@@H](C)/C=C/C=C3\CO[C@@H]4[C@H](O)C(C)=C[C@@H](C(=O)O1)[C@]34O)O2 (tested in a mixture with another compound) | inactive | –
62 | CNC(=O)Oc1cccc(N=CN(C)C)c1 | inactive | –
63 | Clc1ccccc1-c1nnc(-c2ccccc2Cl)nn1 | – | 59.5 µM (active)
64 | Cc1cc(C)nc(NC(=O)NS(=O)(=O)c2ccccc2C(=O)OC2COC2)n1 | inactive | –
65 | O=C(O)COc1ccc(Cl)cc1Cl | inactive | –
66 | COC(=O)c1ccccc1S(=O)(=O)NC(=O)N(C)c1nc(C)nc(OC)n1 | inactive | –
67 | Oc1ccc(Cl)cc1Cc1ccccc1 | inactive | –
